How the values were obtained:
Assay in all cases: inhibition of PEG-3 promoter-driven reporter – cell-based, HeLa, luciferase, CREF/GAPDH counter-screen panel, dose response (AID 624167)
[1] = target: PEG-3 (UniProt Q6IN02); conditions: CREF/GAPDH counter-screens; HeLa PEG-Prom luciferase reporter, overnight, run 1, dose range 1, at 100 µM (top of the series) unless noted
[2] = target: PEG-3 (UniProt Q6IN02); conditions: CREF/GAPDH counter-screens; HeLa PEG-Prom luciferase reporter, overnight, run 2, dose range 1, at 100 µM (top of the series) unless noted
[3] = system: Rat fibroblasts (CREF); conditions: CREF/GAPDH counter-screens; run 1, dose range 1, at 100 µM (top of the series)
[4] = system: Rat fibroblasts (CREF); conditions: CREF/GAPDH counter-screens; run 2, dose range 1, at 100 µM (top of the series)

PEG-3, sequence (Q6IN02 whole entry, looked up): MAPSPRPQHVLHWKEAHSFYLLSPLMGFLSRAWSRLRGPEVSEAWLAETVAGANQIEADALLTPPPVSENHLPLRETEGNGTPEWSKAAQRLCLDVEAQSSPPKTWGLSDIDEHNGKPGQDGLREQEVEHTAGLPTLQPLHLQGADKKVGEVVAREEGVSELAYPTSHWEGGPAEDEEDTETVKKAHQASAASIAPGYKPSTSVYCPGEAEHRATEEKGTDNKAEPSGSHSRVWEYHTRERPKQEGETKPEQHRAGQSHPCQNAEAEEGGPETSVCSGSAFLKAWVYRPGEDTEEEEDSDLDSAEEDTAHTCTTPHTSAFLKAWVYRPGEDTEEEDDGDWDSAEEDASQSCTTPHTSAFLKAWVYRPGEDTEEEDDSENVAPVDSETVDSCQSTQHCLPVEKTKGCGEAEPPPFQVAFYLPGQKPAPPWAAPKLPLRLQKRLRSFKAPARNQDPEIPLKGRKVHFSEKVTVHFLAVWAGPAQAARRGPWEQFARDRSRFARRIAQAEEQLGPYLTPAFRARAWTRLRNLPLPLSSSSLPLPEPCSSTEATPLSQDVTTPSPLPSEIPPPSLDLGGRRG

Structure (SMILES)	inhibition [1] [%]	inhibition [2] [%]	inhibition [3] [%]	inhibition [4] [%]
COc1ccc(-n2c(O)c(/C=N/Nc3nc(C)cc(C)n3)c3ccccc3c2=O)cc1OC	57.2	63.9	80.4	68.5
Cc1cc(C)c(C)c(S(=O)(=O)N2CCN(C(=O)c3cc(=O)[nH]c4ccccc34)CC2)c1C	82.1	83.8	34.6	90.5
Cc1ccc(C(C[N+](=O)[O-])Sc2ccc(N)cc2)cc1 (stereo not given)	98.7	101	96.1	96.3
O=C(Nc1nc2cc3c(cc2s1)OCO3)C1=COCCO1	88.1	94	93.7	94
O=C(Nc1nc2ccccc2[nH]1)c1ccccc1F	97.3	98.3	98.8	99.2
CN(C)S(=O)(=O)c1ccc(-c2csc(N/N=C/c3ccc(O)cc3)n2)cc1	99.1	101	97.4	98.8
CCCS(=O)(=O)c1cnc(C2COc3ccccc3O2)nc1N (stereo not given)	96.2	94.6	89.5	87.6
CN(C)c1ccc(/C=C2\SC(=O)N(CCc3nnc(N)s3)C2=O)cc1	62	77.4	83	82.3
Cc1nc(SCC(=O)Nc2nc3ccccc3s2)c(C#N)c(C)c1C	95.4	89	97.8	97
Nc1ccc(-c2nc3ccc(C(=O)O)cc3s2)cc1	98.2	98.9	89.1	90.5
CCc1ccn2cc(-c3ccc4c(c3)OCO4)nc2c1	96	89.2	-17.6	97.5
CC1CCCN(c2ncnc3c2cnn3-c2ccc(Cl)cc2)C1 (stereo not given)	98.9	98	94	96.6
O=c1cc(-c2ccc(O)cc2)oc2ccc3ccccc3c12	99.4	101	98.1	97.1
Cc1ccc2nc(-c3ccc4c(c3)OCCO4)cn2c1	98.2	99.6	100	99.9
Oc1[nH]c2ccc(Br)cc2c1N=NC(=S)N1CCOCC1	102	99	30.5	99.1

From PubChem BioAssay
